Test results from PubChem BioAssay AID602399 (Sanford-Burnham Center for Chemical Genomics, 2012).
The whole screen tested about 360,000 compounds, of which about 2,800 (0.78%) were called active. Shown is part of a subset that was picked to be rich in actives. Unmarked numbers belong to inactive results. No stated cut-off is given here; in the data, active means inhibition above about 26%; inactive means the rest.

Tested on: Nicotinate-nucleotide adenylyltransferase NadD (Staphylococcus aureus N315)
Assay: inhibitors of S. aureus NadD, primary screen, biochemical, colorimetric, uHTS (AID 602399)
Conditions: purified NadD enzyme, colorimetric absorbance read-out; at 20 µM; stronger effect = higher value

SMILES | inhibition
CC1=CC(=Cc2sc3ccccc3[n+]2C)C=C(C)O1 | 1.49%
Cc1cccc(NC(=O)N2CC3CC(C2)c2cccc(=O)n2C3)c1 (stereo not given) | -1.21%
Clc1ccc2nc3c(c(-c4ccccc4)c2c1)CNCC3 | -4.51%
Cc1cccc(N2C(=O)NC(=O)/C(=C\c3cnn(-c4ccccc4)c3)C2=O)c1 | 31.6% (active)
COC1C(O)C(C)OC(OC2CCC3(C=O)C(CCC4C3CCC3(C)C(C5=CC(=O)OC5)CCC43O)C2)C1O (stereo not given) | -4.34%
CCCCn1c(=O)c(C(=O)Nc2ccccc2Cl)c(O)c2ccccc21 | -7.15%
CC1(C)C(c2ccccc2)=NC(c2cccnc2)=[N+]1[O-] | -1.36%
COCc1cc(OC(=O)N(C)C)nc(-c2ccc(C)c(Cl)c2)n1 | -4.84%
COc1cccc(-c2nc3ccc(N4CCN(C)CC4)cc3[nH]2)c1 | -5.51%
c1cc2c(cc1C1OCC3C(c4ccc5c(c4)OCO5)OCC13)OCO2 (stereo not given) | 1.25%
CCOC(=O)c1c(C)c(C(=O)N2CCC3(CC2)OCCO3)c(C)n1CC | -2.05%
O=C1NC(=O)N(Cc2ccco2)C(=O)/C1=C\c1ccc(-c2ccc(F)cc2)o1 | 38.2% (active)
O=C(Cn1c(=O)n(CC2CS2)c2ccccc21)N1CCCCC1 (stereo not given) | -1.82%
CCCCCn1c(=O)c(C(=O)Nc2c(C)n(C)n(-c3ccccc3)c2=O)c(O)c2ccccc21 | 29.9% (active)
COC(=O)CN1C(=O)C2(C(C(=O)OC)=C(N)Oc3ccccc32)C2=C1CC(C)(C)CC2=O (stereo not given) | -11.2%
COC1=C[C@@H]2[C@@H]3Cc4ccc(OC)c(O)c4[C@]2(CCN3C)CC1=O | 3.24%
CCN1C(=O)NC(=O)C2(CCCC2)C1=O | 1.24%
CCCCCn1c(=O)c(C(=O)NCc2ccccc2)c(O)c2ccccc21 | 1.88%
COC(=O)C1=C(c2cc3ccccc3o2)C[C@@H]2CC[C@H]1N2C(=O)NC1CCCCC1 | 0.201%
O=c1[nH]c(CN2CC=C(c3ccccc3)CC2)nc2scc(-c3cccs3)c12 | 29.6% (active)
